Source: PubChem
LASV entry inh: inhibitors of Lassa virus binding or cell entry; Lassa virus pseudotype entry inhibition, cell reporter; Potency, µM (doses to about 37.9 µM), usual class: inhibitors; 300,000 compounds, 1.2% hits; calls by dose curve; tested in HEK293 cells; also: nearly all actives have a fitted effect of over 50% in size
Marburg entry inh: blocks Marburg virus binding to or entry into cells | 300,000 compounds, 1.8% hits | Potency, µM (series often up to 37.8 µM), usual class: inhibitors | AID 540276 | Marburg virus pseudotyped entry inhibition, cell reporter; calls by dose curve; tested in HEK293 cells
Cycloheximide cs: counter-screen hit for Shiga toxin inhibitors, cycloheximide; cell reporter, cycloheximide protein synthesis inhibition counterscreen; max response, %; 300,000 compounds, 12% hits; AID 2314; in the data active = max response mostly above about 13%, no sharp cut-off; inactive = mostly below about 14%; also: read at 38.3 µM for the half of the compounds with a filed dose
Shiga toxin inh: inhibitors of Shiga toxin in Vero cells | Vero cells, Shiga toxin protein synthesis inhibition reporter | inhibition, % at 38.7 µM | 290,000 compounds, 9.2% hits; in the data active = inhibition mostly above about 28%, no sharp cut-off; inactive = mostly below about 43%
AMA1 RON2 block: AMA1-RON2 (P. falciparum) interaction inhibition; AlphaScreen AMA1-biotinylated RON2 peptide binding; Potency, µM (doses to about 58.2 µM), hits mostly inhibitors; 360,000 compounds, 0.2% hits; AID 720542; active = well fitted inhibition curve with a large enough effect; inconclusive = small, poorly fitted or top-dose-only effect; inactive = no such curve, though single readings can be large or run the other way; also: nearly all actives have a fitted effect of over 45% in size
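AMA1 (3D7) with his tag at 25 nM final met compounds first, then biotinylated RON2 peptide at 25 nM; detection used donor plus acceptor beads, 10 µg/mL apiece, read by AlphaScreen after 30 min at room temperature.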
Hits are given with their value; [ ] = another dose, or the depositor's remark. The entries come from a sample that favours hits as a whole.

`O=C(/C=C/c1ccc([N+](=O)[O-])cc1)N1CCN(c2ccccc2F)CC1` gave LASV entry inh inconclusive, Marburg entry inh inconclusive, Cycloheximide cs 15, Shiga toxin inh 46 and AMA1 RON2 block inactive.
For Cc1ccsc1/C=N/Nc1nc2ccccc2s1 the results were LASV entry inh inconclusive, Marburg entry inh inconclusive, Cycloheximide cs 70, Shiga toxin inh 146 and AMA1 RON2 block inactive.
Screening O=C(Nc1ccc(N2CCCCC2)cc1)c1ccc(F)cc1F returned LASV entry inh 10µM, Marburg entry inh inconclusive, Cycloheximide cs 42, Shiga toxin inh 45 and AMA1 RON2 block inactive.
For CC12CCC(O)CC1=CCC1C2CCC2(C)c3[nH]ncc3CC12 (stereo not given) the results were LASV entry inh inconclusive, Marburg entry inh inactive and AMA1 RON2 block inactive.
Cc1ccccc1OCC1CNC(=O)O1 (stereo not given) was read as Cycloheximide cs inactive, Shiga toxin inh inactive and AMA1 RON2 block inactive.
For NS(=O)(=O)c1cccc(NC(=O)CCCC2CCCCC2)c1 the results were LASV entry inh inactive, Marburg entry inh inconclusive, Cycloheximide cs inactive, Shiga toxin inh 59.7 and AMA1 RON2 block inactive.
For COc1ccc(C(=O)NCCCCCCNC(=O)c2ccc(OC)cc2)cc1 the results were LASV entry inh inconclusive, Marburg entry inh inactive, Cycloheximide cs 16, Shiga toxin inh inactive and AMA1 RON2 block inactive.
Screening COc1ccc(/C=N/NC(=O)CNC(=O)COc2ccccc2)cc1 returned LASV entry inh inactive, Marburg entry inh inconclusive, Cycloheximide cs inactive, Shiga toxin inh inactive and AMA1 RON2 block inactive[2.32 µM].
`Cc1ccc(C(=O)NCC(=O)N(C)CC(=O)Nc2c(Cl)cccc2Cl)s1` gave LASV entry inh inactive, Marburg entry inh inactive and AMA1 RON2 block inactive.
Cc1cc(OCC(=O)NCC(c2ccc(F)cc2)N2CCOCC2)ccc1Cl (stereo not given) was read as AMA1 RON2 block inactive.
CC(=O)NC1(NC(C)=O)CCN(C)CC1 was read as LASV entry inh inactive, Marburg entry inh inactive, Cycloheximide cs inactive, Shiga toxin inh inactive and AMA1 RON2 block inactive.
C=C(C)c1sc(-c2ccc(Cl)cc2)nc1C was read as AMA1 RON2 block inactive.
For COc1ccc(CNc2oc(/C=C/c3cc(OC)c(OC)c(OC)c3)nc2C#N)cc1 the results were LASV entry inh inconclusive and Marburg entry inh inactive.
`CCCNC(=O)c1ccc(CN2CCc3ccccc3C2)cc1` gave LASV entry inh inactive, Marburg entry inh inactive, Cycloheximide cs inactive, Shiga toxin inh inactive and AMA1 RON2 block inactive.
For CCc1ccc(S(=O)(=O)/N=C2\C=CC(=O)c3ccccc32)cc1 the results were Cycloheximide cs inactive and Shiga toxin inh inactive.
`COc1cc(CNc2ncnc3c2ncn3[C@H]2CN(Cc3ccc4c(c3)OCO4)C[C@@H](CO)O2)cc(OC)c1OC` gave AMA1 RON2 block inactive.
`CCN(CC)C(=O)c1sc2c(c1C)c(=O)n(-c1ccc(Cl)c(Cl)c1)c(=O)n2CC(=O)Nc1cccc(OC)c1` gave LASV entry inh inactive.
For Cc1ccc(C(=O)Nc2ccc(N3CCN(S(C)(=O)=O)CC3)cc2)cc1 the results were LASV entry inh inactive, Marburg entry inh inconclusive, Cycloheximide cs inactive, Shiga toxin inh inactive and AMA1 RON2 block inactive.
Screening CCC(C)Nc1ncnc2c1cnn2-c1ccc(F)cc1 (stereo not given) returned LASV entry inh inactive.
CC(C)(C)c1ccc(C2CC2C(=O)N/N=C\c2ccc[nH]2)cc1 (stereo not given) was read as LASV entry inh inconclusive, Marburg entry inh inconclusive, Cycloheximide cs 11.9, Shiga toxin inh inactive and AMA1 RON2 block inactive.
`O=C(Nc1ccccc1)c1ccc(CSc2ccccn2)cc1` gave LASV entry inh inconclusive, Marburg entry inh inconclusive, Cycloheximide cs 36, Shiga toxin inh 63 and AMA1 RON2 block inactive.
`Cc1c(NC(=O)c2cc([N+](=O)[O-])ccc2N2CCOCC2)cccc1-c1nc2ccccc2o1` gave LASV entry inh inconclusive and Marburg entry inh inactive.
For CC1Oc2ccccc2N(CC(=O)c2ccccc2)C1=O (stereo not given) the results were LASV entry inh inconclusive, Marburg entry inh inactive, Cycloheximide cs 23, Shiga toxin inh inactive and AMA1 RON2 block inactive.
For Cn1c(-c2ccccc2)c(/C=N/NC(=O)c2ccc(O)cc2)c2ccccc21 the results were Cycloheximide cs 34, Shiga toxin inh 87 and AMA1 RON2 block inactive.
CC1CCC(C(C)C)C(OC(=O)COC(=O)c2cc(O)ccc2N)C1 (stereo not given) was read as LASV entry inh inconclusive, Marburg entry inh inconclusive, Cycloheximide cs 24, Shiga toxin inh 57 and AMA1 RON2 block inactive.
